Activity calls are given as the source filed them.
What was measured:
[1] = target: Albumin (Bos taurus) (UniProt P02769); test: bovine serum albumin binders on microarray, profiling panel, artefact control for SMM control protein annotation, biochemical, small-molecule microarray, Alexa647 label, 635/667 nm fluorescence (AID 1118); conditions: BSA-A647 binding, fluorescence 635 nm, higher = more signal;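 further: score merges 667 nm emission intensity and signal-to-noise per printed compound spot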
[2] = small-molecule microarray binders of probe aXIP, primary screen, biochemical, NeuroSMM set, 635/667 nm fluorescence (AID 1119); conditions: higher = more signal, called active from +8 up or from −8 down;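 further: probe is the protein aXip251-270 applied at 1 µg/mL to compound-printed slides; binding of probe to printed compounds measured as 667 nm fluorescence plus signal to noise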
[3] = small-molecule binders of probe aNOTCH3, primary screen, biochemical, small-molecule microarray, 635/667 nm fluorescence (AID 1120); conditions: higher = more signal;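 further: probe is a biotin-tagged antibody raised against NOTCH3 rather than NOTCH3 protein; score merges spot fluorescence near 667 nm with spot signal to noise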
[4] = small-molecule binders of probe aNOTCH2, primary screen, biochemical, small-molecule microarray, 635/667 nm fluorescence (AID 1121); conditions: higher = more signal;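 further: score merges feature fluorescence read at 667 nm with its signal to noise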
[5] = target: Carbonic anhydrase 2 (Homo sapiens) (UniProt P00918); test: CAII small-molecule binders, profiling panel, biochemical, small-molecule microarray, Alexa647-labelled CAII (AID 1122); conditions: CAII-A647 binding fluorescence, higher = more signal
[6] = COS7 lysate on small-molecule microarray, probe aHis, 635 nm (AID 1123); conditions: COS7 cell lysate, fluorescence, higher = more signal;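 further: z-score combines 667nm fluorescence intensity with signal-to-noise per printed compound spot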
[7] = compound binding in COS7 lysate, probe aLAP1, primary screen, cell lysate, small-molecule microarray (AID 1124); conditions: probe aLAP1, fluorescence, higher = more signal;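 further: lysate comes from COS7 cells expressing LAP1 and is applied at 0.3 µg/mL; score merges spot fluorescence near 667 nm with signal-to-noise over triplicate slides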
[8] = system: Sam68 (KHDRBS1); test: Sam68 small-molecule binders, primary screen, biochemical, small-molecule microarray, 635 nm fluorescence (AID 1125); conditions: small-molecule microarray binding, higher = more signal;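 further: score merges 667 nm channel intensity with signal to noise over triplicate slides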
[9] = system: Chordin-like protein 2 (CHRDL2); test: CHRDL2 small-molecule binders, primary screen, biochemical, small-molecule microarray, 635 nm fluorescence (AID 1126); conditions: small-molecule microarray binding, fluorescence 635 nm; higher = more signal;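 further: printed compound slides probed with Chrdl2 protein at 4 µg/mL for 1 h at 4 C; score merges 667 nm emission intensity with signal to noise over three replicate slides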
[10] = target: Concanavalin-A (Canavalia ensiformis) (UniProt P02866); test: ConA small-molecule binders, primary screen, artefact control for SMM control protein annotation, biochemical, small-molecule microarray, Alexa647 label, 635 nm (AID 1127); conditions: ConA-A647 binding fluorescence, higher = more signal;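 further: z combines 667 nm emission intensity with signal-to-noise across three replicate slides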
[11] = anti-His antibody binders, primary screen, artefact control for SMM control protein annotation, biochemical, small-molecule microarray, 635 nm fluorescence (AID 1128); conditions: anti-His Alexa647 antibody binding, higher = more signal;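 further: score merges feature fluorescence with signal-to-noise for each printed compound spot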
[12] = system: Human papillomavirus type 1a E7 protein (residues 1-88); test: HPV1a E7 small-molecule binders, primary screen, biochemical, small-molecule microarray, residues 1-88, 635 nm (AID 1129); conditions: small-molecule microarray binding, fluorescence 635 nm; higher = more signal
[13] = target: Focal adhesion kinase 1 (Homo sapiens) (UniProt Q05397); test: small-molecule microarray binders of FAK, primary screen, biochemical, 635/667 nm fluorescence, BSA, DTT (AID 1130); conditions: PTK2 binding, 635 nm fluorescence, higher = more signal;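 further: composite of spot emission at 667 nm and signal to noise over triplicate slides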
[14] = system: Fibrinogen (Alexa647-labelled); test: fibrinogen binders on compound microarrays, profiling panel, artefact control for SMM control-protein annotation, biochemical, small-molecule microarray, 635/667 nm fluorescence (AID 1131); conditions: fibrinogen-A647 binding fluorescence, higher = more signal;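 further: z-score merges 667 nm fluorescence with per-spot signal-to-noise over triplicate slides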
[15] = target: Follistatin (Homo sapiens) (UniProt P19883); test: follistatin binders on small-molecule microarrays, primary screen, biochemical, small-molecule microarray, 635/667 nm fluorescence (AID 1132); conditions: FST binding, 635 nm fluorescence, higher = more signal
[16] = target: Fibroblast growth factor 2 (Homo sapiens) (UniProt P09038); test: FGF2 binders on small-molecule microarrays, primary screen, biochemical, small-molecule microarray, 635/667 nm fluorescence (AID 1133); conditions: small-molecule microarray binding, FGF2, fluorescence 635/667; higher = more signal
[17] = mitochondrial membrane potential change in A549 cells, profiling panel, cell-based, JC-1 fluorescence, basal, 24 h, 100 nL (AID 1138); conditions: higher = more signal;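 further: A549 lung adenocarcinoma cells under basal conditions with no added stimulus; test concentration not given here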
[18] = system: Lefty1; test: Lefty1 binders on small-molecule microarrays, primary screen, biochemical, small-molecule microarray, 635/667 nm fluorescence (AID 1139); conditions: small-molecule microarray binding, fluorescence 635/667; higher = more signal
[19] = system: wheat germ agglutinin (Triticum aestivum), Alexa647-labelled; test: wheat germ agglutinin binders on compound microarrays, profiling panel, artefact control for SMM control-protein annotation, biochemical, small-molecule microarray, 635/667 nm fluorescence (AID 1140); conditions: WGA-A647 binding, 635 nm fluorescence, higher = more signal;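 further: score merges 667 nm feature emission with signal to noise over triplicate slides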
[20] = target: Luciferin 4-monooxygenase (Photinus pyralis) (UniProt P08659); test: firefly luciferase enzyme inhibitors, primary screen, biochemical, luminescence, purified enzyme, 2006 set (AID 1141); conditions: SteadyGlo luminescence, 30 min, higher = more signal, called active from +8 up or from −8 down;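 further: cell-free assay with purified firefly luciferase at 100 ng per well in PBS; test concentration not given here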
Chain of Luciferin 4-monooxygenase (Photinus pyralis) (P08659 whole entry, looked up): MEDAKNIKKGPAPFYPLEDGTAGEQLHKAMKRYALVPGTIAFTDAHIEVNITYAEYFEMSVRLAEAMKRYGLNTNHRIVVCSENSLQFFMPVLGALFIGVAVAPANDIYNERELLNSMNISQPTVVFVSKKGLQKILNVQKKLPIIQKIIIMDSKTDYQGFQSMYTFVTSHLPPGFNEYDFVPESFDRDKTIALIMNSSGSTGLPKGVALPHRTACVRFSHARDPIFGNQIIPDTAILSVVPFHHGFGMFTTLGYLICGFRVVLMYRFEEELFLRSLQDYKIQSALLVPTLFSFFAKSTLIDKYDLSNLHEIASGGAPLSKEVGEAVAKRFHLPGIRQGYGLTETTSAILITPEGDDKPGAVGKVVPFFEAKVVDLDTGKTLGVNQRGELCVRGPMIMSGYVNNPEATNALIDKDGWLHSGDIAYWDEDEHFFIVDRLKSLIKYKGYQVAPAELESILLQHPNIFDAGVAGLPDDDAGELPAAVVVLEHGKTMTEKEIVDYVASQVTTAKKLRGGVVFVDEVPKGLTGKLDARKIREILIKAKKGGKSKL

Chain of Focal adhesion kinase 1 (Homo sapiens) (Q05397 whole entry, looked up): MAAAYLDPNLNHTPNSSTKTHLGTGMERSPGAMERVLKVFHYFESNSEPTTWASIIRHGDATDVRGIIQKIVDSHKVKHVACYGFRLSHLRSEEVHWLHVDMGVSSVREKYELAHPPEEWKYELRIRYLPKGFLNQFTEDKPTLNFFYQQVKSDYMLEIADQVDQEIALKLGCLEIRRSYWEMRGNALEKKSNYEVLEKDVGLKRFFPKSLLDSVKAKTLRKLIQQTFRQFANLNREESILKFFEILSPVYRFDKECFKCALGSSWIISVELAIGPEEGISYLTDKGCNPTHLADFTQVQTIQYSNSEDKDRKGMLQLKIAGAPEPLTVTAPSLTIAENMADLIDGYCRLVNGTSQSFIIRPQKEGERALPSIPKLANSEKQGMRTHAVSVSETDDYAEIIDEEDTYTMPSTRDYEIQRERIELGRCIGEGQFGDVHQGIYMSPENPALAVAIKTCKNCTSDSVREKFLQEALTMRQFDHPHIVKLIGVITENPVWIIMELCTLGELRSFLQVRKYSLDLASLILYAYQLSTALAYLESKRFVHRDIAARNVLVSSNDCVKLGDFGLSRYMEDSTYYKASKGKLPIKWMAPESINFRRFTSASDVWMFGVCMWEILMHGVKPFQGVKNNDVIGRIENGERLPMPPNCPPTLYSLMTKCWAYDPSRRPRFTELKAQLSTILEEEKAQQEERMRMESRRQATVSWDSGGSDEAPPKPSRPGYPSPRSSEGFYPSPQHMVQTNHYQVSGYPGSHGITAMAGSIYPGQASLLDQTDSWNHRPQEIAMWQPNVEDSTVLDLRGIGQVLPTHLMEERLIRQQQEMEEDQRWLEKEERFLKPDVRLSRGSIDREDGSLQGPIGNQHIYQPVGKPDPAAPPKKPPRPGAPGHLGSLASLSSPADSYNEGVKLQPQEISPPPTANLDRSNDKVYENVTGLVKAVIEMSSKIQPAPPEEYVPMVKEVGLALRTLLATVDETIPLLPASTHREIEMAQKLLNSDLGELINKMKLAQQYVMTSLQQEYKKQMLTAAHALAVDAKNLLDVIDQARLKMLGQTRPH
Chain of Concanavalin-A (Canavalia ensiformis) (P02866 whole entry, looked up): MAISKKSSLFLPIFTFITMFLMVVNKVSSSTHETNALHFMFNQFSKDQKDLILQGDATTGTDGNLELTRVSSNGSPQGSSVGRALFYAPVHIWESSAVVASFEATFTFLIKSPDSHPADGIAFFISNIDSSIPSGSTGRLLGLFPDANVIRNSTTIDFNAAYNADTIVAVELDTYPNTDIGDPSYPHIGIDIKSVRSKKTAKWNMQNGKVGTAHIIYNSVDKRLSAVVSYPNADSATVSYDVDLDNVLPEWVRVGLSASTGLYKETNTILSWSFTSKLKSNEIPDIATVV
Chain of Follistatin (Homo sapiens) (P19883 whole entry, looked up): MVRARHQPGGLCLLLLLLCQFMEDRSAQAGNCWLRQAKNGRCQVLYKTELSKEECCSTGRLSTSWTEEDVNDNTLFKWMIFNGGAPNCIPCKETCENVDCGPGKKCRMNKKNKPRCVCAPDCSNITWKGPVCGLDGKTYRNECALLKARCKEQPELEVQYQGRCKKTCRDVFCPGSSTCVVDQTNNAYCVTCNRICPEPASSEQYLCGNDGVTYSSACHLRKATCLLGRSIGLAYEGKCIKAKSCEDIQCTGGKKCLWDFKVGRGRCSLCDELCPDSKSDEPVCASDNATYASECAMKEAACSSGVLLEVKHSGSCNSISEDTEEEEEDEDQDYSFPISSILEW
Chain of Albumin (Bos taurus) (P02769 whole entry, looked up): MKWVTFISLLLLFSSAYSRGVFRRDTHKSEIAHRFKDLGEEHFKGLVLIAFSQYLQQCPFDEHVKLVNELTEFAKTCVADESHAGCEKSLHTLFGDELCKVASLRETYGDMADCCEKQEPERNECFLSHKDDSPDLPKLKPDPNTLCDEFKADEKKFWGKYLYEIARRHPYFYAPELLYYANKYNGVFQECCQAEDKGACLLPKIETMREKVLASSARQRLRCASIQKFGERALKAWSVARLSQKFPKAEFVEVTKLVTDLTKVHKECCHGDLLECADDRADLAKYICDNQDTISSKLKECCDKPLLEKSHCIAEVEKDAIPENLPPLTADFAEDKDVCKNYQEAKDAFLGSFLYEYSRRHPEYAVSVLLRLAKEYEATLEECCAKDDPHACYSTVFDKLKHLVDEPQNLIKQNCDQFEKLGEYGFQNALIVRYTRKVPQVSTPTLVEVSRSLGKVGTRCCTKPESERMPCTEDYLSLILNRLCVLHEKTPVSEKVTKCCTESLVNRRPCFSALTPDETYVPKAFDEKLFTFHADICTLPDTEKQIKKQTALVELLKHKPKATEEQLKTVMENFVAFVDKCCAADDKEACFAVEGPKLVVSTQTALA
Chain of Fibroblast growth factor 2 (Homo sapiens) (P09038 whole entry, looked up): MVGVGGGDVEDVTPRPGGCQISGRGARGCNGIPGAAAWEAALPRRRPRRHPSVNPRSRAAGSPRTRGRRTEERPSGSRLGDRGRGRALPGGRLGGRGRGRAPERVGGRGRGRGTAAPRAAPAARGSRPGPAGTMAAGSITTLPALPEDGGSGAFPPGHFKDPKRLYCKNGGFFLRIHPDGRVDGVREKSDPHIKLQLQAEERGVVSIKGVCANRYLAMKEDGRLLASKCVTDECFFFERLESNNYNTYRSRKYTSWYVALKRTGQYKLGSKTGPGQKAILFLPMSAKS

**Q.** What does the source list for CCCNC(=O)OC[C@H]1O[C@H](CCON=C(C)C)C=C[C@@H]1Oc1ccc(OC)cc1?
**A.** composite z-score [1]: 0.317; composite Z-score [2]: -0.0154 (inactive); composite z-score [3]: 0.154; composite z-score [4]: -0.0877; composite z-score [5]: 0.0464; composite z-score [6]: 0.857; composite z-score [7]: -0.384; composite z-score [8]: -0.209; composite z-score [9]: -0.186; composite z-score [10]: 0.853; composite z-score [11]: 1.82; composite z-score [12]: -0.124; composite z-score [13]: 0.105; composite z-score [14]: 0.448; composite z-score [15]: -0.132; composite z-score [16]: -0.245; z-score [17]: -0.218; composite z-score [18]: 0.0114; composite z-score [19]: -0.0321; z-score [20]: -0.129 (inactive)

**Q.** With CO[C@H]1COC(=O)CC=C[C@H](C)[C@@H](OC)COC(=O)[C@H](C)COC(=O)CC=C[C@@H]1C as the molecule, how does the composite z-score [1] read?
**A.** -1.2

**Q.** What about the composite Z-score [2] of the same molecule?
**A.** 0.559 (inactive)

**Q.** What about the composite z-score [3] of the same molecule?
**A.** 0.0306

**Q.** And the composite z-score [4]?
**A.** -0.133

**Q.** And the composite z-score [5]?
**A.** -0.425

**Q.** And the composite z-score [6]?
**A.** -0.552

**Q.** What about the composite z-score [7] of the same molecule?
**A.** 0.975

**Q.** And the composite z-score [8]?
**A.** -0.106

**Q.** And the composite z-score [9]?
**A.** 1.43

**Q.** What about the composite z-score [10] of the same molecule?
**A.** -0.55

**Q.** And the composite z-score [11]?
**A.** 0.487

**Q.** And the composite z-score [12]?
**A.** -0.759

**Q.** What about the composite z-score [13] of the same molecule?
**A.** -0.309

**Q.** And the composite z-score [14]?
**A.** -0.899

**Q.** And the composite z-score [15]?
**A.** 1.36

**Q.** And the composite z-score [16]?
**A.** 1.36

**Q.** What about the z-score [17] of the same molecule?
**A.** 1.13

**Q.** What about the composite z-score [18] of the same molecule?
**A.** 1.12

**Q.** What about the composite z-score [19] of the same molecule?
**A.** -0.844

**Q.** What about the z-score [20] of the same molecule?
**A.** -0.913 (inactive)

**Q.** Which results are given for COc1ccc(O[C@H]2C=C[C@@H](c3ccccc3)O[C@@H]2COC(=O)CCC(C)=NOC[C@@H](O)[C@H]2O[C@@H]3OC(C)(C)O[C@@H]3[C@H]2O)cc1?
**A.** composite z-score [1]: -0.0217; composite Z-score [2]: -0.212 (inactive); composite z-score [3]: -0.0284; composite z-score [4]: -0.101; composite z-score [5]: 0.325; composite z-score [6]: 0.337; composite z-score [7]: -0.123; composite z-score [8]: 1.01; composite z-score [9]: 0.728; composite z-score [10]: 0.249; composite z-score [11]: 0.977; composite z-score [12]: 0.835; composite z-score [13]: 0.179; composite z-score [14]: 0.536; composite z-score [15]: 0.697; composite z-score [16]: 0.439; z-score [17]: -0.206; composite z-score [18]: 0.334; composite z-score [19]: -0.13; z-score [20]: 0.302 (inactive)

**Q.** Which composite z-score [1] does the source give for COC(=O)CC=C[C@@H](C)[C@@H](C=NOCC[C@@H]1C=C[C@H](OC(C)=O)[C@@H](COC(C)=O)O1)NS(=O)(=O)c1ccc(C)cc1 here?
**A.** -0.361

**Q.** What about the composite Z-score [2] of the same molecule?
**A.** 0.366 (inactive)

**Q.** And the composite z-score [3]?
**A.** 0.132

**Q.** And the composite z-score [4]?
**A.** -0.0938

**Q.** What about the composite z-score [5] of the same molecule?
**A.** -0.297

**Q.** What about the composite z-score [6] of the same molecule?
**A.** -0.309

**Q.** What about the composite z-score [7] of the same molecule?
**A.** 0.195

**Q.** And the composite z-score [8]?
**A.** 0.854

**Q.** And the composite z-score [9]?
**A.** 0.687

**Q.** And the composite z-score [10]?
**A.** -2.79

**Q.** What about the composite z-score [11] of the same molecule?
**A.** 2.34

**Q.** And the composite z-score [12]?
**A.** -0.185

**Q.** And the composite z-score [13]?
**A.** 0.15

**Q.** What about the composite z-score [14] of the same molecule?
**A.** -0.329

**Q.** What about the composite z-score [15] of the same molecule?
**A.** 0.273

**Q.** What about the composite z-score [16] of the same molecule?
**A.** 0.237

**Q.** What about the z-score [17] of the same molecule?
**A.** -0.482

**Q.** What about the composite z-score [18] of the same molecule?
**A.** 0.36

**Q.** What about the composite z-score [19] of the same molecule?
**A.** -0.477

**Q.** What about the z-score [20] of the same molecule?
**A.** 1.2 (inactive)

**Q.** With CCOC(=O)[C@H](Cc1ccccc1)NC(=O)CCC1CC(OC(=O)NCc2cccc3ccccc23)CC2(CCCC(COC(=O)NCCC(C)C)O2)O1 (stereo not given in full) as the molecule, how does the composite z-score [1] read?
**A.** 0.793

**Q.** What about the composite Z-score [2] of the same molecule?
**A.** 0.142 (inactive)

**Q.** And the composite z-score [3]?
**A.** -0.0956

**Q.** And the composite z-score [4]?
**A.** -0.133

**Q.** What about the composite z-score [5] of the same molecule?
**A.** 0.742

**Q.** And the composite z-score [6]?
**A.** 0.426

**Q.** And the composite z-score [7]?
**A.** 0.23

**Q.** What about the composite z-score [8] of the same molecule?
**A.** -1.08

**Q.** And the composite z-score [9]?
**A.** -0.0587

**Q.** What about the composite z-score [10] of the same molecule?
**A.** 0.653

**Q.** What about the composite z-score [11] of the same molecule?
**A.** 0.603

**Q.** And the composite z-score [12]?
**A.** -0.431

**Q.** And the composite z-score [13]?
**A.** -0.225

**Q.** And the composite z-score [14]?
**A.** 0.604

**Q.** And the composite z-score [15]?
**A.** 0.123

**Q.** What about the composite z-score [16] of the same molecule?
**A.** -0.278

**Q.** And the z-score [17]?
**A.** -0.0858

**Q.** And the composite z-score [18]?
**A.** 0.129

**Q.** What about the composite z-score [19] of the same molecule?
**A.** 0.757

**Q.** And the z-score [20]?
**A.** 0.871 (inactive)

**Q.** For O=C1C=C[C@@H](O)[C@@H]2[C@@H]3C(=O)N(C[C@@H]4CCCO4)C(=O)[C@@H]3CC[C@@H]12, which composite z-score [1] is on record?
**A.** 0.0654

**Q.** And the composite Z-score [2]?
**A.** 0.681 (inactive)

**Q.** And the composite z-score [3]?
**A.** -0.125

**Q.** What about the composite z-score [4] of the same molecule?
**A.** -0.112

**Q.** And the composite z-score [5]?
**A.** -0.121

**Q.** And the composite z-score [6]?
**A.** -0.17

**Q.** And the composite z-score [7]?
**A.** 0.421

**Q.** And the composite z-score [8]?
**A.** 0.258

**Q.** And the composite z-score [9]?
**A.** 0.458

**Q.** And the composite z-score [10]?
**A.** 0.332

**Q.** What about the composite z-score [11] of the same molecule?
**A.** 0.518

**Q.** What about the composite z-score [12] of the same molecule?
**A.** 0.686

**Q.** What about the composite z-score [13] of the same molecule?
**A.** 0.18

**Q.** And the composite z-score [14]?
**A.** 0.418

**Q.** And the composite z-score [15]?
**A.** 0.23

**Q.** What about the composite z-score [16] of the same molecule?
**A.** 0.535

**Q.** What about the z-score [17] of the same molecule?
**A.** -0.117

**Q.** And the composite z-score [18]?
**A.** 0.756

**Q.** What about the composite z-score [19] of the same molecule?
**A.** 0.221

**Q.** And the z-score [20]?
**A.** -0.0563 (inactive)

— PubChem BioAssay
